Screening results deposited in PubChem by several laboratories.
CCHF vOTU inh-1: blocks the CCHF virus ovarian tumor domain protease. AID 651958. CCHFV vOTU protease, Pep-AMC fluorescence. inhibition, % at 11.5 µM. 370,000 tested, 0.55% active; further: 0% = vehicle wells with enzyme and 100% = no enzyme wells
BJeLR viability: kills HRASV12-expressing BJeLR cells; BJeLR (HRASV12) viability, CellTiter-Glo ATP luminescence, 48 h; inhibition, % (test concentration not listed); 300,000 tested, 0.17% active; in the data active means inhibition above about 50%
Yp Topo-I inh: Y. pestis Topo-I inhibition via cleavage products; Y. pestis Topo-I cleavage product accumulation, plate reader; activity, % at 10 µM; 360,000 tested, 0.064% active; in the data active means activity above about 50%, passing the limit was not always enough
PrP 5UTR inh: suppresses PrP 5' UTR mRNA reporter expression. inhibition, % (concentration not given with the values). cell-based PrP 5' UTR mRNA reporter, plate reader. 340,000 tested, 0.35% active; in the data active means inhibition above about 52%; further: 0 = median of the neutral control wells
PrPC TRFRET: inhibitors of human cell surface prion protein PrPC; TR-FRET read-out; 370,000 tested, 0.43% active; AID 720596; inhibition, % at 13.8 µM; in the data active means inhibition above about 24%; further: 0% = median of the test wells and 100% = reference compound wells
PfHsp40 yeast: compounds rescuing yeast from Plasmodium falciparum HSP40 toxicity. AID 504582. 340,000 tested, 0.68% active. growth rescue, % at 12.5 µM. S. cerevisiae expressing PfHsp40, growth rescue, ATP luminescence; in the data active means growth rescue above about 28%, passing the limit was not always enough;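 further: yeast W303a lacking pdr1 and pdr3 grown in galactose medium; growth measured after three days at 30 °C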
PrP 5UTR single: prion 5' UTR mRNA inhibition, cherry-pick retest; shares compounds with PrP 5UTR inh; 1,100 tested, 48% active; cell-based prion protein 5' UTR reporter, plate reader; inhibition, % at 2.5 µM; in the data active means inhibition above about 54%
CCHF vOTU inh-2: CCHFV vOTU protease inhibition, confirmation; inhibition, % at 11.5 µM; 1,900 tested, 17% active; shares compounds with CCHF vOTU inh-1; Recombinant CCHFV vOTU, Pep-AMC fluorescence
PrPC TRFRET cf: cell surface PrPC inhibition, TR-FRET confirmation; shares compounds with PrPC TRFRET; cell surface PrPC level; inhibition, % at 13.8 µM; 1,500 tested, 65% active; AID 743200; in the data active means inhibition above about 25%
LD9 tox: counter-screen for PrPc inhibitors: cytotoxicity in LD9 cells | luminescence viability | shares compounds with PrPC TRFRET | 1,500 tested, 29% active | inhibition, % at 13.8 µM; in the data active means inhibition above about 9.5%
* marks the source's active call; other numbers are inactive results; ? = inconclusive; nt = no result given. Shown are actives, neighbours in structure and some others; about 2% of the full set was active somewhere. Unless noted, no stated cut-off is given here; in the data, active means inhibition above about 30%; inactive means the rest.

SMILES | CCHF vOTU inh-1 | BJeLR viability | Yp Topo-I inh | PrP 5UTR inh | PrPC TRFRET | PfHsp40 yeast | PrP 5UTR single | PrPC TRFRET cf | LD9 tox | others
CN1CCN(c2ccc([N+](=O)[O-])c3no[n+]([O-])c23)CC1 | 35* | 71* | -8 | 79* | 3 | 5 | 86* | nt | nt | CCHF vOTU inh-2=21
Cc1ccc2nc(NC(=O)c3ccccn3)sc2c1 | 6 | 22 | 2 | 89* | 25* | 0 | 86* | 61* | 77*
CCOC(=O)c1cnc2c(-c3ccccc3OC)c(C)nn2c1C | -12 | -3 | 1 | 76* | -10 | -2 | -25 | nt | nt
[C-]#[N+][C@]12C(=O)[C@H](C=C(Cl)[C@@]1(C)C=C)C(C)(C)[C@H]1C(=O)N(C)c3cccc2c31 | 7 | nt | nt | nt | 10 | nt | nt | nt | nt
COc1ccc(CC2C(=O)NC(C)C(=O)N(C)C3C(=O)N(C)C(Cc4ccc(O)c(c4)Oc4ccc(cc4)C3O)C(=O)NC(C)C(=O)NC(C)C(=O)N2C)cc1 (stereo not given) | -10 | nt | 20 | 53* | 87* | -2 | 41 | 95* | 38*
COc1ccc(OC)c(-c2nnc3n2N=C(c2ccc(OC)c(OC4CCCC4)c2)CS3)c1 | 32* | nt | -2 | 65* | 20 | 2 | 86* | nt | nt | CCHF vOTU inh-2=23
Clc1ccccc1N=Nc1ccccn1 | 84* | nt | -6 | 68* | -9 | 0 | -22 | nt | nt | CCHF vOTU inh-2=10
C[C@@H]1[C@@H](c2ccccc2)OC(O)([C@H](Cc2ccccc2)NC(=O)OC(C)(C)C)CN1C (stereo not given in full) | nt | nt | nt | nt | -4 | nt | nt | nt | nt
CC(C)C[C@H](NS(=O)(=O)c1ccc(F)cc1F)C(=O)N1CCC[C@H]1C(=O)NCc1ccccc1 | -6 | nt | nt | nt | -5 | nt | nt | nt | nt
CN(CCOC(=O)CCCc1ccccc1)C1CN(Cc2cn(Cc3ccccc3F)nn2)S(=O)(=O)C1 (stereo not given) | 2 | nt | nt | nt | -4 | nt | nt | nt | nt
COC(=O)NCC(C)OC(=O)Nc1cccc(Cl)c1 (stereo not given) | 10 | 0 | 0 | -18 | -4 | 0 | nt | nt | nt
Cc1nc2ccc(NC(=O)c3ccco3)cc2nc1C | 0 | nt | 2 | -39 | 1 | 0 | nt | nt | nt
O=[N+]([O-])c1ccc(NN=Cc2ccccc2O)nc1 | 5 | nt | 5 | -43 | -18 | -2 | nt | nt | nt
CNc1c2cccc(C)c2nc2c(C(=O)NCCN(C)C)cccc12 | -11 | nt | -50 | 96* | 29* | 1 | 96* | 62* | 59*
Cc1cccc(Cl)c1-n1nnnc1C1(C)CSCC(=O)N1Cc1ccc(F)cc1 (stereo not given) | -3 | nt | nt | nt | 1 | nt | nt | nt | nt
COC(=O)C1CCC(CNC(=O)C(Cc2ccc3c(c2)OCO3)NC(C)=O)CC1 (stereo not given) | -2 | nt | nt | nt | -2 | nt | nt | nt | nt
CC(C)(C)c1nc(SCC(=O)NC2CCCC2)c2ccccc2n1 | 16 | 6 | -3 | 10 | 23 | 0 | nt | nt | nt
COC(=O)C1CN(Cc2ccc(F)cc2)CCS(=O)(=O)N1Cc1cn(Cc2ccccc2)nn1 (stereo not given) | -2 | nt | nt | nt | 3 | nt | nt | nt | nt
COc1ccc(/C=N/Nc2nnc(C)n2N)cc1OC | 91* | 7 | -1 | 76* | -10 | -1 | -8 | nt | nt | CCHF vOTU inh-2=4
COc1cccc(NC(=O)NC2CCCCN(Cc3ccccc3C)C2=O)c1 (stereo not given) | 1 | nt | nt | nt | 14 | nt | nt | nt | nt
CC(=O)Nc1ccc(Nc2cc(C)nc3c(-c4ccccc4)cnn23)cc1 | 8 | nt | -2 | 60* | 16 | ? | -4 | nt | nt
COC(=O)C1=C(C(=O)OC)SC2(S1)C(C(=O)OC)=C(C(=O)OC)Sc1c2ssc1=O | 32* | nt | -6 | 75* | -24 | 19 | 72* | nt | nt | CCHF vOTU inh-2=9
C=CCN=C1NC(c2ccccc2C(F)(F)F)C(C(=O)OC)=C(C)N1Cc1cccc(C(F)(F)F)c1 (stereo not given) | 24 | nt | nt | nt | -6 | nt | nt | nt | nt
COC(=O)[C@]1(C#N)CC(=O)N(Cc2ccc(Cl)cc2)[C@@H]1c1ccc(OC)cc1 | -1 | nt | nt | nt | -2 | nt | nt | nt | nt
CN1CCc2c(sc(NC(=O)c3ccc([N+](=O)[O-])o3)c2C(N)=O)C1 | 18 | 0 | -7 | 91* | 44* | 0 | 97* | 42* | 61*
SMILES | CCHF vOTU inh-1 | BJeLR viability | Yp Topo-I inh | PrP 5UTR inh | PrPC TRFRET | PfHsp40 yeast | PrP 5UTR single | PrPC TRFRET cf | LD9 tox | others
C/C=C/COC(=O)c1[nH]c2c(c1C)C(=O)CC(c1ccco1)C2 (stereo not given) | 30* | 38 | -8 | 62* | 8 | 2 | 85* | nt | nt | CCHF vOTU inh-2=-17
Nc1ncnc2c(C3OC(CO)C(O)C3O)c[nH]c12 (stereo not given) | -15 | nt | -3 | 95* | 57* | -1 | 97* | 61* | 91*
CC1=CC(C)CC(C)OC(=O)CC(c2ccc(O)cc2)NC(=O)C(Cc2c(Br)[nH]c3ccccc23)N(C)C(=O)C(C)NC(=O)C(C)C1 (stereo not given) | 18 | nt | 12 | 74* | 32* | 7 | 95* | 25* | 11*
Cc1ccc([C@@H]2CC=C(C(=O)O)[C@H](c3ccccc3)N2S(=O)(=O)c2ccccc2C)cc1 | 12 | nt | 20 | -15 | 0 | 3 | nt | nt | nt
CCCN1C(=O)c2n[nH]c(C)c2C1c1ccc2c(c1)OCO2 (stereo not given) | -3 | nt | nt | nt | -1 | nt | nt | nt | nt
Cc1ccc(C(C)C)c(OCc2ccc(C(=O)N/N=C/c3cccc(O)c3O)cc2)c1 | 17 | 74* | 3 | 62* | 43* | 0 | 65* | 29* | 19*
O=C(/C=C/c1ccc(-c2ccccc2)cc1)NCc1cccnc1 | 6 | -11 | 44 | -32 | -13 | 1 | nt | nt | nt
O=C1N(c2ccccc2)C[C@@H]2C[C@@H](c3cc4ccccc4o3)N3CCC[C@@]123 | -15 | 51* | 8 | 59* | 40* | -1 | 74* | 54* | 25*
C=C1C(=O)O[C@@H]2C[C@@H](C)[C@@H]3C=CC(=O)[C@@]3(C)[C@@H](OC(=O)CC(=O)O[C@H]3[C@@H]4C(=C)C(=O)O[C@@H]4C[C@@H](C)[C@@H]4C=CC(=O)[C@]43C)[C@H]12 | 5 | 94* | 4 | 95* | 98* | 0 | 98* | 99* | 99*
CCOC(=O)Nc1ccc2c(c1)[C@]1(CC(=O)N(CC(C)C)C1c1ccccc1)C(=O)N2C (stereo not given in full) | -2 | nt | nt | nt | 1 | nt | nt | nt | nt
O=C(NN1C(=O)C2C3C=CC(C4CC34)C2C1=O)c1ccc(Br)cc1 (stereo not given) | -8 | -7 | 3 | 58* | 6 | -1 | 68* | nt | nt
